PubChem BioAssay (EPA / NIEHS)
Inconclusive results are not listed. Active and inactive are the calls of the source. Rule for the calls, unless noted: active = hit-call score of the fitted dose curve at least 0.9, where 1 is the maximum; inactive = score below 0.9.

Key:
[1] = CCTE_Shafer_MEA_dev_firing_rate_mean: CCTE's Neural Network Formation Assay for Mean Firing Rate, Shafer Lab (AID 2284031)
Procedure, shortened: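 Primary rat cortical neurons on 48-well, 16-electrode MEAs (PEI-coated, laminin at plating), exposed from day 0 with compound renewed at DIV 5 and 9. Spikes recorded DIV 5, 7, 9, 12; well-mean firing rate collapsed to trapezoidal AUC, loss-of-signal vs DMSO.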

[2] = CCTE_Shafer_MEA_dev_per_burst_spike_percent: CCTE's Neural Network Formation Assay for Percent of Spikes in a Burst, Shafer Lab (AID 2284032)
Procedure, shortened: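 Rat primary cortical neurons on 16-electrode MEA wells, dosed from plating day 0 for 12 days with renewal on DIV 5 and 9; spikes-in-bursts percentage averaged over bursting electrodes, collapsed as AUC across days 5, 7, 9, 12; loss direction versus DMSO.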

[3] = CCTE_Shafer_MEA_dev_burst_rate: CCTE's Neural Network Formation Assay for Burst Rate, Shafer Lab (AID 2284042)
Procedure, shortened: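 Exposure ran continuously over 12 days of network development in rat cortical cultures, with compound refreshed during full media changes on DIV 5 and 9. Single-electrode bursts per recording time, well-mean over active electrodes, trapezoidal AUC across days 5–12, fitted downward relative to DMSO.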

[4] = CCTE_Shafer_MEA_dev_bursting_electrodes_number: CCTE's Neural Network Formation Assay for Number of Bursting Electrodes, Shafer Lab (AID 2284043; active = hit-call score of the fitted dose curve at least 0.9, where 1 is the maximum)
Procedure, shortened: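 Primary rat cortical neurons plated on 16-electrode MEA wells, exposed from day 0 with compound renewed at DIV 5 and 9. Electrodes bursting ≥1 burst per 2 min counted on days 5, 7, 9 and 12; trapezoidal AUC across days, fitted for loss versus DMSO.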

[5] = CCTE_Shafer_MEA_dev_per_burst_interspike_interval: CCTE's Neural Network Formation Assay for Burst Interspike Interval, Shafer Lab (AID 2284044);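 note: mean spike spacing inside bursts as AUC over recordings on days 5 7 9 12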
Procedure, shortened: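 Rat cortical primary cultures, 16 electrodes/well; compound from plating, renewed with full media change DIV 5 and 9. Spikes via adaptive detector; per-burst ISI well-mean over active bursting electrodes; AUC of DIV 5/7/9/12 recordings; loss-direction fit vs DMSO.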

[6] = CCTE_Shafer_MEA_dev_burst_duration_mean: CCTE's Neural Network Formation Assay for Mean Burst Duration, Shafer Lab (AID 2284045)
Procedure, shortened: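 Primary rat cortical neurons on 48-well 16-electrode MEA plates, exposed from day 0 with renewal at DIV 5 and 9; spontaneous activity recorded on days 5, 7, 9, 12. Well-mean burst duration across bursting electrodes, collapsed as trapezoidal AUC; DMSO baseline.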

[7] = CCTE_Shafer_MEA_dev_interburst_interval_mean: CCTE's Neural Network Formation Assay for Mean Interburst Interval, Shafer Lab (AID 2284046);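 note: well-mean interburst interval of bursting electrodes as AUC over four recording days; curve fitted for decrease in interburst interval relative to DMSO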
Procedure, shortened: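 Primary rat cortical neurons on PEI-coated 48-well MEA plates (laminin added with cells at plating) (16 electrodes/well), exposed from plating day 0 with renewal at DIV 5 and 9. Mean inter-burst interval averaged over bursting electrodes, AUC across days 5, 7, 9, 12; DMSO baseline.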

[8] = CCTE_Shafer_MEA_dev_inter_network_spike_interval_mean: CCTE's Neural Network Formation Assay for Mean Inter-network Spike Interval, Shafer Lab (AID 2284047)
Procedure, shortened: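 Mean time between consecutive network-spike peaks, recorded extracellularly (adaptive spike detection) on DIV 5, 7, 9 and 12, summarized as trapezoidal AUC. Rat cortical cultures on MEAs dosed continuously days 0–12, re-dosed at feeds; loss-of-signal fit relative to DMSO.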

[9] = CCTE_Shafer_MEA_dev_network_spike_number: CCTE's Neural Network Formation Assay for Number of Network Spikes, Shafer Lab (AID 2284048)
Procedure, shortened: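 Primary rat cortical neurons on PEI/laminin 48-well MEA plates, dosed from plating day 0 for 12 days, renewed at DIV 5 and 9. Network spike counts recorded DIV 5, 7, 9, 12, collapsed as trapezoidal AUC; DMSO baseline.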

[10] = CCTE_Shafer_MEA_dev_network_spike_peak: CCTE's Neural Network Formation Assay for Mean Number of Electrodes in Network Spike, Shafer Lab (AID 2284049)
Procedure, shortened: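 Network-spike peak electrode count from recordings on days 5, 7, 9 and 12 was combined as trapezoidal area under the curve. Rat cortical cultures were treated continuously from plating, with compound renewed at each feed (DIV 5, 9); fits versus DMSO.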

[11] = CCTE_Shafer_MEA_dev_spike_duration_mean: CCTE's Neural Network Formation Assay for Mean Spike Duration, Shafer Lab (AID 2284051);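 note: mean network spike duration pooled as area under curve over DIV 5 to 12 recordings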
Procedure, shortened: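 Spontaneous activity was recorded on days 5, 7, 9 and 12 from rat cortical cultures grown on microelectrode arrays and dosed continuously from day 0, with media and compound renewed after the DIV 5 and 9 recordings. Network-spike duration was collapsed by area under the curve.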

[12] = CCTE_Shafer_MEA_dev_per_network_spike_spike_number_mean: CCTE's Neural Network Formation Assay for Mean Number of Spikes in a Network Spike, Shafer Lab (AID 2284053)
Procedure, shortened: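 Mean spike count within each network spike, taken in a 0.05 s window at its peak, was recorded on days 5, 7, 9 and 12 and integrated as trapezoidal area under the curve. Rat cortical cultures on MEA plates received continuous compound from day 0, refreshed at medium changes on DIV 5 and 9.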

[13] = CCTE_Shafer_MEA_dev_per_network_spike_spike_percent: CCTE's Neural Network Formation Assay for Percent of Spikes in a Network Spike, Shafer Lab (AID 2284054)
Procedure, shortened: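 Rat primary cortical neurons were grown on 48-well MEA plates (16 electrodes/well), exposed from plating day 0 through day 12, with treatment renewed on DIV 5 and 9. Percent of spikes within 0.05 s network-spike peaks was measured, summarised as AUC across days 5, 7, 9, 12.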

[14] = CCTE_Shafer_MEA_dev_AB: CCTE's Alamar Blue Assay for Cytotoxicity in the Neural Network Formation Assay, Shafer Lab (AID 2284083; active = hit-call score of the fitted dose curve at least 0.9, where 1 is the maximum;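 note: resazurin reduction fluorescence as viability of cultured neurons; twelve days of exposure from plating with re-dosing on DIV 5 and 9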)
Procedure, shortened: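 Resazurin fluorescence, relative to DMSO, gauges viability after twelve days of exposure that began at plating of rat cortical neurons (1.5 x 10^5 cells/well, 48-well MEA); treatment renewed with full medium exchange on DIV 5 and 9.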

[15] = CCTE_Shafer_MEA_dev_mutual_information_norm: CCTE's Neural Network Formation Assay for Mutual Information Normalization, Shafer Lab (AID 2284091)
Procedure, shortened: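 Primary rat cortical neurons on PEI-coated 48-well MEA plates, 1.5 x 10^5 cells/well, exposed from day 0 through day 12 with re-dosing at DIV 5 and 9. Mutual information between electrodes recorded days 5, 7, 9, 12; trapezoidal AUC, loss-of-signal fit versus DMSO.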

[16] = UKN2_HCS_IMR90_neural_migration: University of Konstanz (UKN) Leist Lab Neural Crest Cell Migration Assay in human induced IMR90 Pluripotent Stem Cells (UKN2) (AID 2284204); details: actives raise or lower the signal
Procedure, shortened: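 iPSC-derived IMR90 neural crest cells seeded around stoppers on PLO/laminin/fibronectin; migration started in N2-S medium with EGF/FGF, compounds added after 24 h for 24 h. Migration into cell-free area imaged after calcein-AM/Hoechst staining; bidirectional fit versus DMSO.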

[17] = IUF_NPC1b_proliferation_BrdU_72hr: Leibniz Research Institute for Environmental Medicine (IUF) 72-hour Neural Progenitor Cell Bromodeoxyuridine (BrdU) Proliferation Assay (NPC1b) (AID 2284207)
Procedure, shortened: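 BrdU luminescence ELISA quantified DNA synthesis over the last 16 h of a 72 h exposure, fitted against DMSO. Primary hNPC spheres from gestational week 16-19 cortex grown with EGF/FGF at 37C, pH 7.2-7.6.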

[18] = IUF_NPC1a_proliferation_area_72hr: Leibniz Research Institute for Environmental Medicine (IUF) 72-hour Neural Progenitor Cell Proliferation Area Assay (NPC1a) (AID 2284208)
Procedure, shortened: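 Read-out: increase in sphere area over 72 h by automated phase-contrast imaging, fitted in positive direction versus DMSO baseline. One hNPC sphere (0.25-0.35 mm) per well in EGF/FGF medium; growth-factor withdrawal served as positive control.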

[19] = IUF_NPC1_viability_72hr: Viability Assessment at 72 hours in the Leibniz Research Institute for Environmental Medicine (IUF) Neural Progenitor Cell Proliferation Assay (NPC1) (AID 2284209)
Procedure, shortened: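 Human fetal-cortex neural progenitor spheres (0.25–0.35 mm, one per well) grown in EGF/FGF proliferation medium at 37C, pH 7.2-7.6, exposed 72 h without renewal; viability read as alamar blue resazurin-to-resorufin fluorescence relative to DMSO.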

[20] = CCTE_Mundy_HCI_Cortical_Synap_Neur_Matur_NeuriteSpotCountPerNeuriteLength: CCTE's Synaptogenesis and Neurite Maturation Assay in rat cortical cells for Neurite Spot Count per Neurite Length, Mundy Lab (AID 2284210)
Procedure, shortened: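 Rat primary cortical cultures, AraC added at DIV 5 to suppress glia; chemical exposure from DIV 7 to DIV 12. Fixed cells stained for MAP2 and synaptophysin plus Hoechst; synaptophysin puncta per neurite length quantified by high-content imaging, relative to DMSO.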

[21] = CCTE_Mundy_HCI_Cortical_Synap_Neur_Matur_BPCount: CCTE's Synaptogenesis and Neurite Maturation Assay in rat cortical cells for Branch Point Count, Mundy Lab (AID 2284211)
Procedure, shortened: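 Branch point number is quantified by automated imaging of fluorescently labelled neurites and synapses in rat primary cortical neurons exposed from DIV 7 to DIV 12. Activity is analysed relative to DMSO negative control.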

[22] = CCTE_Mundy_HCI_Cortical_NOG_NeuriteCount: CCTE's Neurite Outgrowth Assay in rat cortical cells for Neurite Count, Mundy Lab (AID 2284212);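 note: cells fixed about two days after chemical exposure began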
Procedure, shortened: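 Neurite number per cell from high-content imaging of betaIII-tubulin immunostaining, with Hoechst nuclear counterstain.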

[23] = CCTE_Mundy_HCI_Cortical_Synap_Neur_Matur_NeuriteLength: CCTE's Synaptogenesis and Neurite Maturation Assay in rat cortical cells for Neurite Length, Mundy Lab (AID 2284214)
Procedure, shortened: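 Rat primary cortical cells were plated, treated with AraC at DIV 5 to arrest glial growth, then chemical-dosed with media change at DIV 7 through DIV 12. Fixed cells stained for MAP2, synaptophysin and Hoechst; neurite length quantified by high-content imaging.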

Measured: AC50

CC(=O)N[C@@H](CC(=O)O)C(=O)O
active: [17] 11.7 µM
inactive: [1] | [2] | [3] | [4] | [5] | [6] | [7] | [8] | [9] | [10] | [11] | [12] | [13] | [14] | [15] | [16] | [18] | [19] | [20] | [21] | [22] | [23]
